The values below are quoted from earlier work in PubChem BioAssay AID977611.

Out of some 3,900 compounds screened, about 3,900 (100%) were called active. The limit is not given here; nearly all actives have Kd up to about 4200 µM. So high a share suggests a set chosen from earlier hits. The list shows a part of the results. Where a SMILES comes first, the peptide text is derived from it. Non-standard residues stand in square brackets, D forms with d. Square brackets hold non-standard residues; d marks the D form. Residues, ends and D or L forms follow the SMILES beside them. Peptide text beside a SMILES is read from it. [ ]: non-standard residue; d: D form. Orn(CH(NH2)2) = NC(N)NCCC[C@H](N)C(=O)O; Lys(Me2) = CN(C)CCCC[C@H](N)C(=O)O

This series can be described thus: PubChem AID 977611. As to conditions: PDB protein-ligand complexes, literature Kd.

Turning to `CC[C@H](C)[C@H](N)C(=O)N[C@@H](CS)C(=O)N[C@H](C(=O)N[C@@H](Cc1c[nH]c2ccccc12)C(=O)N[C@@H](CCC(N)=O)C(=O)N[C@@H](CC(=O)O)C(=O)N[C@@H](Cc1c[nH]c2ccccc12)C(=O)NCC(=O)N[C@@H](C)C(=O)N[C@@H](Cc1cnc[nH]1)C(=O)N[C@@H](CCCNC(N)N)C(=O)N[C@@H](CS)C(=O)N[C@H](C(=O)O)[C@@H](C)O)C(C)C`, for the setting “protein: Component C3c, PDB entry 2qki”, the Kd is 0.39 µM (active). For the molecule `O=C(O)c1ccc2nc(-c3cc(Cl)cc(Cl)c3)oc2c1`, the Kd (protein: Transthyretin (V122I mutation), PDB entry 4his) is 0.0081 µM (active). As for `CC(=O)[C@]1(O)CC2=C(C(=O)C3=C(C(=O)c4ccccc4C3=O)C2O)[C@@H](O[C@H]2C[C@H](N)[C@H](O)[C@H](C)O2)C1` (some centres not stated), the Kd (protein: Chitinase A, PDB entry 3arq) is 0.4 µM (active). For the molecule `CCC/C=C/CCO[C@H]1O[C@H](CO)[C@@H](O)[C@H](O)[C@@H]1O`, the Kd (protein: Protein FimH, PDB entry 4lov) is 0.0171 µM (active). As for `N[C@@H](CCS)C(=O)O`, the Kd (protein: Betaine-Homocysteine S-Methyltransferase from Homo sapiens, PDB entry 4m3p) is 4 µM (active). Take `C[C@H](CCCCN(C)C)NC(=O)[C@@H](N)CCCNC(N)N`: under “protein: Tumor suppressor p53-binding protein 1, PDB entry 2ig0”, the Kd is 19.7 µM (active). Consider `CN(C)CCCC[C@H](N)C(=O)O`, for which the Kd (protein: Tumor suppressor p53-binding protein 1 tandem tudor domain, PDB entry 3lgl) was 0.9 µM (active). On to `CC(=O)NCCCC[C@H](N)C(=O)O`, for which the Kd (protein: Chromatin structure-remodeling complex protein Rsc4(36340), PDB entry 2r0y) was 1000 µM (active). For `CC(C)C[C@H](NC(=O)[C@H](CC(C)C)NC(=O)[C@H](CC(N)=O)NC(=O)[C@H](Cc1c[nH]c2ccccc12)NC(=O)[C@H](Cc1ccc(O)cc1)NC(=O)[C@H](CCC(=O)O)NC(=O)[C@H](C)NC(=O)[C@H](Cc1ccccc1)NC(=O)[C@H](CO)NC(=O)[C@@H](N)[C@@H](C)O)C(=O)N[C@H](C=O)CO` (H-TSFAEYWNLLS-aldehyde), the Kd (protein: E3 ubiquitin-protein ligase Mdm2, PDB entry 3eqs) is 0.0033 µM (active).

As to `CC(C)[C@H](N)C(=O)N[C@@H](Cc1ccc(O)cc1)C(=O)N[C@@H](Cc1c[nH]c2ccccc12)C(=O)N[C@@H](Cc1ccccc1)C(=O)O` (H-VYWF-OH), the Kd (protein: Protease degS, PDB entry 2r3y) is 3.2 µM (active). For the molecule `CC(C)C[C@H](NC(=O)[C@H](C)NC(=O)[C@H](Cc1c[nH]c2ccccc12)NC(=O)[C@H](Cc1ccc(O)cc1)NC(=O)[C@H](CCC(=O)O)NC(=O)[C@H](C)NC(=O)[C@H](Cc1ccccc1)NC(=O)[C@H](CO)NC(=O)[C@@H](N)[C@@H](C)O)C(=O)N[C@@H](CC(C)C)C(=O)N[C@@H](CO)C(=O)O`, the Kd (protein: human MDM2, PDB entry 3lnz) is 0.00049 µM (active).

On to `C[C@H](N)C(=O)N[C@@H](CCCNC(N)N)C(=O)N[C@H](C(=O)N[C@@H](CCCCN)C(=O)N[C@@H](C)C(=O)O)[C@@H](C)O` (H-A[Orn(CH(NH2)2)]TKA-OH), for which the Kd (protein: Baculoviral IAP repeat-containing protein 5, human Survivin, PDB entry 3uef) is 21 µM (active). For `C[C@H](N)C(=O)N[C@@H](CCCNC(N)N)C(=O)N[C@H](C(=O)N[C@@H](C)C(=O)O)[C@@H](C)O` (H-A[Orn(CH(NH2)2)]TA-OH), the Kd (protein: WD-repeat protein 5(WDR523), PDB entry 2h9p) was 192 µM (active). As to `C[C@H](N)C(=O)N[C@@H](CCCNC(N)N)C(=O)N[C@H](C(=O)O)[C@@H](C)O`, where the note is “protein: ING4, PDB entry 2vnf”, the Kd is 3 µM (active). `C[C@H](NC(=O)CNC(=O)[C@@H](N)CS)C(=O)N[C@@H](CCCNC(N)N)C(=O)O` (H-CGA[Orn(CH(NH2)2)]-OH): the Kd (protein: ?-chain of Hepatocyte growth factor-like protein, PDB entry 2asu) was 0.001 µM (active). For the molecule `C[C@@H](O)[C@H](NC(=O)CNC(=O)[C@@H](N)CCCNC(N)N)C(=O)O`, the Kd (protein: Proto-oncogene tyrosine-protein kinase Src, PDB entry 4hxj) was 74.3 µM (active).

Regarding `OC[C@H]1CN[C@@H](O)[C@@H](O)[C@@H]1O`, the Kd (protein: MANNOSYL-OLIGOSACCHARIDE 1,2-ALPHA-MANNOSIDASE, PDB entry 4ayr) is 0.099 µM (active). `C[C@H]1NC(=NCCC[C@H](N)C(=O)O)N[C@H]1O`: the Kd (protein: Advanced glycosylation end product-specific receptor V domain, PDB entry 2mov) is 0.04 µM (active). H-AGGPTIEEVD-OH: for the setting “protein: Protein UNC-45, PDB entry 4i2w”, the Kd was 121 µM (active). Regarding `C[C@H](N)C(=O)N[C@@H](C)C(=O)N[C@@H](CCCCN(C)C)C(=O)N[C@@H](CO)C(=O)N[C@H](C(=O)NCC(=O)NCC(=O)O)[C@@H](C)O` (H-AA[Lys(Me2)]STGG-OH), the Kd (protein: Euchromatic histone-lysine N-methyltransferase 1(Glp), PDB entry 3b95) was 7 µM (active). With `C[C@H](NC(=O)[C@H](CCCCN)NC(=O)[C@H](CCCCN)NC(=O)[C@H](CCCCN)NC(=O)[C@@H](NC(=O)[C@H](CO)NC(=O)CNC(=O)[C@H](CCCCN)NC(=O)[C@@H]1CCCN1C(=O)[C@H](CCC(=O)O)NC(=O)[C@@H]1CCCN1C(=O)[C@H](CCC(=O)O)NC(=O)[C@H](CCCCN)NC(=O)[C@H](CCCNC(N)N)NC(=O)[C@H](CCCCN)NC(=O)[C@H](C)NC(=O)[C@@H](N)CO)[C@@H](C)O)C(=O)N[C@@H](CCCCN)C(=O)N[C@H](C(=O)O)[C@@H](C)O` (H-SAK[Orn(CH(NH2)2)]KEPEPKGSTKKKAKT-OH), the Kd (protein: Importin subunit alpha-2, PDB entry 3uvu) is 0.042 µM (active). As to `C[C@H](N)C(=O)N1CCC[C@H]1C(=O)N1CCC[C@H]1C(=O)NCC(=O)N[C@H](C(=O)N[C@@H](C)C(=O)N[C@@H](CCCNC(N)N)C(=O)N[C@@H](CCCNC(N)N)C(=O)N[C@@H](CCCCN)C(=O)N[C@@H](CCCNC(N)N)C(=O)N[C@@H](CCCCN)C(=O)N[C@@H](C)C(=O)N[C@@H](CC(=O)O)C(=O)N[C@@H](CO)C(=O)O)[C@@H](C)O` (H-APPGTA[Orn(CH(NH2)2)][Orn(CH(NH2)2)]K[Orn(CH(NH2)2)]KADS-OH), the equilibrium dissociation constant (Kd) (protein: Signal recognition particle 43 kDa protein, chloroplast, PDB entry 2hug) was 1.06 µM (active).

What is called Kd is the constant that tells how readily two partners part at equilibrium.
